DT40 TDP1 CPT: qHTS for Inhibitors of human tyrosyl-DNA phosphodiesterase 1 (TDP1): qHTS in cells in presence of CPT; 12% of 420,000 active; Potency, µM (top dose mostly 46.2 µM), for inactives: at the top dose activity change, negative = growth inhibition, actives largely listed as inhibitors; AID 686979, 2013; chicken DT40 Tdp1-/-;hTDP1 cells + 20 nM CPT, ATP luminescence, 48 h; also: nearly all actives have a fitted effect of over 55% in size
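Chicken DT40 Tdp1-/- cells complemented with human TDP1, 400 cells/well, exposed to compounds plus 20 nM camptothecin for at least 48 h at 37 C; viability read as ATP content by CellTiter-Glo luminescence.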
KB-3-1 cytotox: qHTS assay for MDR1-selective chemotherapeutics: Primary screen using the parental adenocarcinoma cell KB-3-1; KB-3-1 viability, CellTiter-Glo ATP luminescence, 72 h; Potency, µM (top dose mostly 46.1 µM), actives largely listed as cytotoxic; 1.4% of 400,000 active; AID 1347075, 2019; also: nearly all actives have a fitted effect of over 60% in size
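72 h, 37 °C compound treatment of KB-3-1 parental cells; CellTiter-Glo added, 10 min, luminescence read. Data corrected against DMSO-only plates and normalized before curve fitting.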
HT1080 IDH1KD tx: qHTS for induction of synthetic lethality in tumor cells producing 2HG: qHTS for the HT-1080-IDH1KD cell line; HT-1080 IDH1 knockdown viability, ATP luminescence, 48 h; Potency, µM (titrated, usually from 46.1 µM), without a hit: at the top dose activity, negative = toxicity, actives largely listed as cytotoxic; 2% of 360,000 active; AID 686971, 2013;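 also: 0% = DMSO wells and -100% = cell-free medium wells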
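Viability of IDH1-knockdown HT-1080 fibrosarcoma cells was assessed by CellTiter-Glo after 48 h at 37 °C with titrated compound; concentration-effect curves were classified by fit quality and response size.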
KB-V1 cytotox: qHTS assay for MDR1-selective chemotherapeutics: Primary screen using the drug-selected MDR subline cells KB-V1; KB-V1 MDR cells viability, CellTiter-Glo, 72 h; 3.4% of 400,000 active; AID 1347076, 2019; Potency, µM (doses to about 46.1 µM), most hits filed as cytotoxic; also: nearly all actives have a fitted effect of over 60% in size
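Potencies derive from concentration-effect curves fitted to normalized luminescence (CellTiter-Glo) of KB-V1 cells treated for 72 h at 37 degrees C in phenol-red-free DMEM containing 10% FBS.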
DT40 TDP1 no CPT: qHTS for Inhibitors of human tyrosyl-DNA phosphodiesterase 1 (TDP1): qHTS in cells in absence of CPT. Potency, µM (doses to about 46.2 µM), without a hit: at the highest dose activity change, negative = growth inhibition, actives largely listed as inhibitors. DT40 Tdp1-/- hTDP1 cells, no CPT, ATP luminescence, 48 h. 15% of 420,000 active; also: nearly all actives have a fitted effect of over 55% in size
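Seeded 400 DT40-hTDP1 cells/well (vehicle DMSO, no 20 nM CPT); pinned compounds; ≥48 hr at 37 °C; CellTiter-Glo luminescence as viability measure.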
HT1080-NT tox: qHTS for induction of synthetic lethality in tumor cells producing 2HG: qHTS for the HT-1080-NT fibrosarcoma cell line | Potency, µM (top dose mostly 46.1 µM), inactives show at the top dose activity, negative = less viability, usual class: cytotoxic | 1.6% of 360,000 active | HT-1080-NT fibrosarcoma viability, CellTiter-Glo ATP luminescence, 48 h;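 also: NT is the 2HG producing partner of a matched IDH1 knockdown line; 0% = DMSO-treated cells and -100% = media-only wells without cells; nearly all actives have a fitted effect of over 55% in size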
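A 48-hour cytotoxicity screen used HT-1080-NT cells plated 2 hours before compound delivery. ATP-based CellTiter-Glo luminescence measured viability, normalized to DMSO and no-cell controls.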
Numbers without * were called inactive; [ ] = dose if it differs, or a comment. Rows were chosen to be rich in hits. Some 19% of all compounds tested hit in one or more screens of this group. Calls follow the shape of the dose curve; as a rule, active = well fitted curve in the direction sought with a large enough effect; inconclusive = small, poorly fitted or top-dose-only effect, or another doubt; inactive = no such curve, though single readings can be large; an effect the other way counts as inactive or inconclusive. Unless noted, % is scaled to controls: 0 for no effect and ±100 for the full control effect; potency is read from the fitted curve at half-maximal effect.

What do the screens show for `COC(=O)c1cc(C(=O)Nc2nc3ccccc3[nH]2)cc([N+](=O)[O-])c1`?
DT40 TDP1 CPT: -23.9%; KB-3-1 cytotox: inactive; HT1080 IDH1KD tx: inconclusive; KB-V1 cytotox: inactive; DT40 TDP1 no CPT: 23.1µM*; HT1080-NT tox: -26.2%

What do the screens show for `Cc1nn(Cc2ccc(C(=O)NN)cc2)c(C)c1Cl`?
DT40 TDP1 CPT: 13.7%; KB-3-1 cytotox: inactive; HT1080 IDH1KD tx: inconclusive; KB-V1 cytotox: inactive; DT40 TDP1 no CPT: 11.8%; HT1080-NT tox: -14.0%

Results for O=C1c2ccccc2CCC12OC2c1ccc([N+](=O)[O-])cc1 (centres undefined) ?
DT40 TDP1 CPT: inconclusive; KB-3-1 cytotox: inactive; HT1080 IDH1KD tx: -8.5%; KB-V1 cytotox: inactive; DT40 TDP1 no CPT: inconclusive; HT1080-NT tox: -1.9%

How did O=S1(=O)CC(N2CCN(CC3CC3)CC2)CN1Cc1cn(Cc2ccccc2C(F)(F)F)nn1 (centres undefined) do in these assays?
DT40 TDP1 CPT: -2.9%; KB-3-1 cytotox: inactive; HT1080 IDH1KD tx: 0.2%; KB-V1 cytotox: inactive; DT40 TDP1 no CPT: -12.5%; HT1080-NT tox: 24.9%

What do the screens show for `Cc1ccc(S(=O)(=O)c2nnn3c2nc(NCc2ccc4c(c2)OCO4)c2sccc23)cc1`?
DT40 TDP1 CPT: inconclusive; KB-3-1 cytotox: inactive; KB-V1 cytotox: inactive; DT40 TDP1 no CPT: 13µM*

Results for Cc1ccc(S(=O)(=O)N(CCC(=O)Nc2ccc(OC(F)(F)F)cc2)c2ccccc2)cc1 ?
DT40 TDP1 CPT: -12.4%; KB-3-1 cytotox: inactive; HT1080 IDH1KD tx: -9.4%; KB-V1 cytotox: inactive; DT40 TDP1 no CPT: -25.7%; HT1080-NT tox: -16.2%

How did CCN(CC)CCN(C(=O)/C=C/c1cccs1)c1nc2ccc(F)cc2s1 do in these assays?
DT40 TDP1 CPT: inconclusive; KB-3-1 cytotox: inactive; HT1080 IDH1KD tx: -9.6%; KB-V1 cytotox: inactive; DT40 TDP1 no CPT: inconclusive; HT1080-NT tox: -20.6%

Results for O=[N+]([O-])c1ccc(N2CCN(C(=S)c3cccc([N+](=O)[O-])c3)CC2)cc1 ?
DT40 TDP1 CPT: 14.6µM*; KB-3-1 cytotox: inactive; HT1080 IDH1KD tx: -7.0%; KB-V1 cytotox: inactive; DT40 TDP1 no CPT: 20.6µM*; HT1080-NT tox: -5.1%

Results for Cc1ccc(OCC(=O)OCc2cc(=O)n3nc(C4CCCCC4)sc3n2)cc1C ?
DT40 TDP1 CPT: -21.1%; KB-3-1 cytotox: inactive; KB-V1 cytotox: inactive; DT40 TDP1 no CPT: 1.4%

What do the screens show for `COc1ccccc1Nc1ncnc2c1c(C)c(C)n2CCO`?
DT40 TDP1 CPT: -3.1%; KB-3-1 cytotox: inactive; HT1080 IDH1KD tx: 5.5%; KB-V1 cytotox: inconclusive; DT40 TDP1 no CPT: -26.0%; HT1080-NT tox: 5.4%

How did CCc1c(C)nc2c(-c3ccccc3)c(-c3ccccc3)[nH]n2c1=O do in these assays?
DT40 TDP1 CPT: 2.31µM*; KB-3-1 cytotox: inactive; HT1080 IDH1KD tx: 2.7%; KB-V1 cytotox: inactive; DT40 TDP1 no CPT: 2.06µM*; HT1080-NT tox: 16.8%

Results for CCN(CC)CCCNC(=S)N(Cc1cccs1)Cc1cc2cc3c(cc2[nH]c1=O)OCCO3 ?
DT40 TDP1 CPT: -28.9%; KB-3-1 cytotox: inactive; HT1080 IDH1KD tx: inconclusive; KB-V1 cytotox: inactive; DT40 TDP1 no CPT: inconclusive; HT1080-NT tox: inconclusive

How did CC(NC(=O)Oc1cccc2ccccc12)c1ccccc1 (centres undefined) do in these assays?
DT40 TDP1 CPT: inconclusive; KB-3-1 cytotox: inactive; HT1080 IDH1KD tx: -26.1%; KB-V1 cytotox: inactive; DT40 TDP1 no CPT: 25.9µM*; HT1080-NT tox: -13.5%

What do the screens show for `Cc1cc(C)cc(Nc2cc(C(=O)NC3CCC(C)CC3)c3ccccc3n2)c1` (centres undefined)?
DT40 TDP1 CPT: inconclusive; KB-3-1 cytotox: inactive; KB-V1 cytotox: inactive; DT40 TDP1 no CPT: 9.2µM*

How did CCN(C(=O)c1cc(S(=O)(=O)N2CCCCC2)c[nH]1)c1ccc(OC)cc1 do in these assays?
DT40 TDP1 CPT: 9.2µM*; KB-3-1 cytotox: inactive; HT1080 IDH1KD tx: -7.5%; KB-V1 cytotox: inactive; DT40 TDP1 no CPT: 23.1µM*; HT1080-NT tox: -2.3%

How did O=C(O)c1cccc(Nc2nc(-c3cc4ccccc4oc3=O)cs2)c1 do in these assays?
DT40 TDP1 CPT: 4.1%; KB-3-1 cytotox: inactive; HT1080 IDH1KD tx: -1.9%; KB-V1 cytotox: inconclusive; DT40 TDP1 no CPT: -2.7%; HT1080-NT tox: -17.1%

What do the screens show for `CCC(C)OC(=O)/C(C#N)=C\c1ccc(-c2cccc(C(F)(F)F)c2)o1` (centres undefined)?
DT40 TDP1 CPT: -26.3%; KB-3-1 cytotox: inactive; KB-V1 cytotox: inactive; DT40 TDP1 no CPT: inconclusive

What do the screens show for `CCCCNC(=O)c1cc2c(=O)n(CC)c3ccccc3c2s1`?
DT40 TDP1 CPT: inconclusive; KB-3-1 cytotox: inactive; HT1080 IDH1KD tx: inconclusive; KB-V1 cytotox: inactive; DT40 TDP1 no CPT: 23.1µM*; HT1080-NT tox: 23.8%

Results for CCCn1nc(C(=O)N2CCN(S(=O)(=O)c3ccc(C)c(C)c3)CC2)c2ccccc2c1=O ?
DT40 TDP1 CPT: inconclusive; KB-3-1 cytotox: inconclusive; HT1080 IDH1KD tx: -10.6%; KB-V1 cytotox: inactive; DT40 TDP1 no CPT: inconclusive; HT1080-NT tox: 3.5%[9.24 µM]

What do the screens show for `CCOc1cc(/C=C\[N+](=O)[O-])ccc1OCC(=O)N1CCOCC1`?
DT40 TDP1 CPT: 2.59µM*; KB-3-1 cytotox: inactive; HT1080 IDH1KD tx: 18.4µM*; KB-V1 cytotox: inconclusive; DT40 TDP1 no CPT: 2.31µM*; HT1080-NT tox: inconclusive

What do the screens show for `CC1CC(C)CN(CC(O)COCc2ccccc2)C1` (centres undefined)?
DT40 TDP1 CPT: 16.5%; KB-3-1 cytotox: inactive; HT1080 IDH1KD tx: 3.6%; KB-V1 cytotox: inconclusive; DT40 TDP1 no CPT: 7.7%; HT1080-NT tox: -9.2%

How did Nc1ccc2nc(-c3ccc(N)c(Cl)c3)[nH]c2c1 do in these assays?
DT40 TDP1 CPT: 6.51µM*; KB-3-1 cytotox: inactive; HT1080 IDH1KD tx: -9.3%; KB-V1 cytotox: inactive; DT40 TDP1 no CPT: 8.2µM*; HT1080-NT tox: -21.0%
